We go through 10 compounds from PubChem BioAssay (Tox21).

Assay [1] is described as follows: qHTS assay for identifying genotoxic compounds that show differential cytotoxicity against isogenic chicken DT40 cell lines with known DNA damage response pathways - wild type cell line (AID 743012). Also: nearly all actives have a fitted effect of over 60% in size. In outline:
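Viability by ATP luminescence (CellTiter-Glo, 30 min RT) after 40 h compound treatment at 37 C/5% CO2, using 300 parental DNA repair-proficient DT40 cells per well.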

Assay [2] is described as follows: qHTS assay for identifying genotoxic compounds that show differential cytotoxicity against isogenic chicken DT40 cell lines with known DNA damage response pathways - Rev3 mutant cell line (AID 743014). Also: nearly all actives have a fitted effect of over 55% in size. Also: potency is read from the fitted curve at half-maximal effect.
Assay [3] is described as follows: qHTS assay for identifying genotoxic compounds that show differential cytotoxicity against isogenic chicken DT40 cell lines with known DNA damage response pathways - Rad54/Ku70 mutant cell line (AID 743015). Also: nearly all actives have a fitted effect of over 60% in size. Also: potency is read from the fitted curve at half-maximal effect.
Assay [4] is described as follows: qHTS assay to identify small molecule antagonists of the androgen receptor (AR) signaling pathway - cell viability counter screen (AID 743033; also: nearly all actives have a fitted effect of over 45% in size).
Assay [5] in a line: qHTS assay to identify small molecule antagonists of the androgen receptor (AR) signaling pathway using the MDA cell line - cell viability counter screen (AID 743041; also: nearly all actives have a fitted effect of over 45% in size). In outline: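 Using the breast carcinoma line MDA-kb2 AR-luc, test chemicals were co-incubated with R1881 for 16 h; CellTiter-Fluor reagent, added at 15.5 h, provided a fluorescence measure of live cells.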
Assay [6] in a line: qHTS assay to identify small molecule antagonists of the thyroid receptor (TR) signaling pathway - cell viability counter screen (AID 743064). Also: nearly all actives have a fitted effect of over 50% in size. Summed up: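 Plate GH3.TRE-Luc cells; incubate 4 h at 37 °C; add compound, then T3 to 1 nM final; incubate 23.5 h; add CellTiter-Fluor; incubate 30 min at 37 °C, 5% CO2; read fluorescence.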
Assay [7] is described as follows: qHTS assay to identify small molecule antagonists of the thyroid receptor (TR) signaling pathway (AID 743065). Also: series mostly up to about 70 µM; nearly all actives have a fitted effect of over 55% in size. In outline: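 Antagonism measured as loss of luciferase signal in GH3 cells stably carrying a TRE-luciferase reporter, co-treated with compound and T3 (1 nM final) for 23.5 h at 37 C. Viability was read in the same well by CellTiter-Fluor.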
The test system of assay [8] is thyroid hormone receptor (rat, GH3 cells). The experiment in a line: qHTS assay to identify small molecule agonists of the thyroid receptor (TR) signaling pathway (AID 743066; calls by dose curve).
For assay [9], the target named is Estrogen receptor (Homo sapiens) (UniProt P03372). The experiment in a line: qHTS assay to identify small molecule antagonists of the estrogen receptor alpha (ER-alpha) signaling pathway (AID 743069; active = well fitted curve in the direction sought with a large enough effect in the signal ratio in the repeat runs, not every such curve was filed as active; the % refers to the signal ratio). In outline: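 Fluorescence intensity from a beta-lactamase FRET substrate served as the read-out. Cells: HEK293 with stably integrated ER-alpha-UAS-bla reporter. Agonist 17beta-estradiol was co-added with compounds; incubation 18 hr at 37C, substrate 2 hr at room temperature.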
Sequence of Estrogen receptor (Homo sapiens) (P03372 whole entry, looked up): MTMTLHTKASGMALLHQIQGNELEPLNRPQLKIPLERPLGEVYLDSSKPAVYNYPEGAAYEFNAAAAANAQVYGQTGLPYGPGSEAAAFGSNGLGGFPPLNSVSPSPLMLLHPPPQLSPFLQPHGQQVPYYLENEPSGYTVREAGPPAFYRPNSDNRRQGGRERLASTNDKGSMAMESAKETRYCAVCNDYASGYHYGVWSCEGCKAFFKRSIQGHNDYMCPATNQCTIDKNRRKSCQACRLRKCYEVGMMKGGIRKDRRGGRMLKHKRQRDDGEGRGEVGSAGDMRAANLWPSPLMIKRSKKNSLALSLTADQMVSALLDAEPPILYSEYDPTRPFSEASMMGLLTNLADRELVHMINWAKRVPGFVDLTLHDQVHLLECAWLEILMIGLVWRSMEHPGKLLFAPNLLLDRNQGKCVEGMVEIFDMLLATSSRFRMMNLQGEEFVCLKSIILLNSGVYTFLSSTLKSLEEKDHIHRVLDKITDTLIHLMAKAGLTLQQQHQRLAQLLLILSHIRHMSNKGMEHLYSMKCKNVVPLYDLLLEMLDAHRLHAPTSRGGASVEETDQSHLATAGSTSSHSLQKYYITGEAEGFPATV

Assay [10] can be described thus: qHTS assay to identify small molecule antagonists of the estrogen receptor alpha (ER-alpha) signaling pathway - cell viability counter screen (AID 743074; calls by dose curve; also: nearly all actives have a fitted effect of over 45% in size).
In assay [11] the target is Estrogen receptor (Homo sapiens) (UniProt P03372). As to the kind of experiment: qHTS assay to identify small molecule agonists of the estrogen receptor alpha (ER-alpha) signaling pathway (AID 743075; calls by dose curve).
The target is the same in assay [12]. The experiment in a line: qHTS assay to identify small molecule agonists of the estrogen receptor alpha (ER-alpha) signaling pathway using the BG1 cell line (AID 743079). Also: nearly all actives have a fitted effect of over 20% in size. Also: potency is read from the fitted curve at half-maximal effect.
The nature of assay [13]: qHTS assay to identify small molecule antagonists of the estrogen receptor alpha (ER-alpha) signaling pathway using the BG1 cell line (AID 743080; calls by dose curve;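 also: BG1 cells stimulated with 17beta-estradiol alongside compound; series mostly up to about 70 µM; nearly all actives have a fitted effect of over 25% in size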). Summed up:
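Readout is ONE-Glo luminescence, taken 30 min at room temperature after reagent addition, preceded by a CellTiter-Fluor viability read; BG1-Luc-4E2 cells had received compound and 17beta-estradiol for 21.5 h at 37 C.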

Assay [14] can be described thus: qHTS assay to identify small molecule antagonists of the estrogen receptor alpha (ER-alpha) signaling pathway using the BG1 cell line - cell viability counter screen (AID 743081).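 Also: compound given together with 17beta-estradiol as the ER stimulus; series mostly up to about 70 µM; nearly all actives have a fitted effect of over 45% in size.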
In the next assay the target is Aromatase (Homo sapiens) (UniProt P11511). As to the kind of experiment: qHTS assay to identify aromatase inhibitors (AID 743083). Also: series mostly up to about 70 µM; nearly all actives have a fitted effect of over 55% in size.
Sequence of Aromatase (Homo sapiens) (P11511 whole entry, looked up): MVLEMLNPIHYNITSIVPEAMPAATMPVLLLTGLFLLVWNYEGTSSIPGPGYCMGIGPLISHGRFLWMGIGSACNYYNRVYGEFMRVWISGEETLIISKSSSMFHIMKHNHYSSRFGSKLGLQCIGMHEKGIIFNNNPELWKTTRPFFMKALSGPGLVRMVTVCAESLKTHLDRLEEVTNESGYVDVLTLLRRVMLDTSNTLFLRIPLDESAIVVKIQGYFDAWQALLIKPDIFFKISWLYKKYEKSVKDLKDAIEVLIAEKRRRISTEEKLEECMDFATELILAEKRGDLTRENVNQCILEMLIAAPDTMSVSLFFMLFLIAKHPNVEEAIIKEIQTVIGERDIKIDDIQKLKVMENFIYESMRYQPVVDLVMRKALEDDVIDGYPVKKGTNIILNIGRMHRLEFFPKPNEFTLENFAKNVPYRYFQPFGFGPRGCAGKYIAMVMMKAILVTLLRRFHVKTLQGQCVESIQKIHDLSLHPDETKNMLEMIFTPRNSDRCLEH
A short description of assay [15]: qHTS assay to identify small molecule antagonists of the glucocorticoid receptor (GR) signaling pathway - cell viability counter screen (AID 720693). Also: nearly all actives have a fitted effect of over 55% in size.
The target of assay [16] is Androgen receptor (Homo sapiens) (UniProt P10275). The experiment in a line: qHTS assay to identify small molecule antagonists of the androgen receptor (AR) signaling pathway (AID 743035; active = well fitted inhibition curve with a large enough effect in the signal ratio in the repeat runs, not every such curve was filed as active; the % refers to the signal ratio). In outline: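 Antagonist mode: AR-bla HEK293 cells co-treated with test compounds and agonist R1881 for 16 h at 37C, 5% CO2. Beta-lactamase activity read as FRET fluorescence after 2 h room-temperature substrate loading.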
Sequence of Androgen receptor (Homo sapiens) (P10275 whole entry, looked up): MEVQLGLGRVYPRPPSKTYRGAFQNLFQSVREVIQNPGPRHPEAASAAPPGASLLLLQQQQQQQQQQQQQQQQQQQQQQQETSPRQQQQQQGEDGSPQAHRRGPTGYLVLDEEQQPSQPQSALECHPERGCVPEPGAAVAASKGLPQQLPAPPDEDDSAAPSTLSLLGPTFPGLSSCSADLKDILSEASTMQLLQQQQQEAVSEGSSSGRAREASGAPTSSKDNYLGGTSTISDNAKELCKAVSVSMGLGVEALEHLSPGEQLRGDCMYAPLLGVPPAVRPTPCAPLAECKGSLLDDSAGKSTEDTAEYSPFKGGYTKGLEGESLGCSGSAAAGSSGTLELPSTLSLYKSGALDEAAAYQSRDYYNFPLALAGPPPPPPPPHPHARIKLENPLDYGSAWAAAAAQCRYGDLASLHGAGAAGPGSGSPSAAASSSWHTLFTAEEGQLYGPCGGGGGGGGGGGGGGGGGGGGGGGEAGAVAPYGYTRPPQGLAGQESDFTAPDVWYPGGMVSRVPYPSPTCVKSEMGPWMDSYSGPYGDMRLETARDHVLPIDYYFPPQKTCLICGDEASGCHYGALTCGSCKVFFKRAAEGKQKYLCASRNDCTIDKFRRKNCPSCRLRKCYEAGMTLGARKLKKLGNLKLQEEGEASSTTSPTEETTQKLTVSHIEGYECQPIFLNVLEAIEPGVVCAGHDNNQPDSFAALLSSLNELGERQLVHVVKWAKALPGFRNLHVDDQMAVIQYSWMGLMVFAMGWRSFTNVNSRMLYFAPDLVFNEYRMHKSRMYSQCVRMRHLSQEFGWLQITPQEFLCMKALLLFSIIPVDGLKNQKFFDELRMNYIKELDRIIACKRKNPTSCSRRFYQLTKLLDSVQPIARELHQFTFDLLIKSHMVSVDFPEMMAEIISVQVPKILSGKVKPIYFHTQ

Assay [17] shares this target. The experiment in a line: qHTS assay to identify small molecule agonists of the androgen receptor (AR) signaling pathway (AID 743036; active = well fitted activation curve with a large enough effect in the signal ratio in the repeat runs, with a control signal flat, not every such curve was filed as active; the % refers to the signal ratio). In outline: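 Reporter line: GeneBLAzer AR-UAS-bla-GripTite (HEK293). Steps: plate cells, 4 h rest, add compounds, 16 h at 37C, add LiveBLAzer B/G substrate, 2 h at RT, read fluorescence.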
For assay [18] the target is unchanged. The experiment in a line: qHTS assay to identify small molecule agonists of the androgen receptor (AR) signaling pathway using the MDA cell line (AID 743040; also: nearly all actives have a fitted effect of over 20% in size). In outline: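 Stable MMTV-luciferase reporter in MDA-kb2 cells; note the promoter carries GR as well as AR response elements. 16 h compound treatment, 37C, 0% CO2; ONE-Glo luminescence endpoint.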
The target is the same in assay [19]. The experiment in a line: qHTS assay to identify small molecule antagonists of the androgen receptor (AR) signaling pathway using the MDA cell line (AID 743042; also: nearly all actives have a fitted effect of over 55% in size). In outline:
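Antagonist mode: compounds plus R1881 agonist added to MDA-kb2 AR-luc cells, incubated 16 h at 37C. Luciferase reporter luminescence quantified, with multiplexed CellTiter-Fluor readout for cell viability.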

Each structure is given as a SMILES string. A number with no mark means an inactive call. Records with an inconclusive call do not appear. Calls of active or inactive are those of the source. Unless noted, calls follow the shape of the dose curve; as a rule, active = well fitted curve in the direction sought with a large enough effect in the repeat runs; inconclusive = weak or mixed curves; inactive = no such curve, though single readings can be large; an effect the other way counts as inactive or inconclusive.

Regarding `CCCCCCCCCCCCCCCCCC(=O)OCCCCCCCCCCCCCC(C)C`, the Potency result in assay [1], in [2], in assay [3], in assay [5], in assay [6] and in assay [7] was “inactive” throughout. In addition, the Potency entry (in [8]; in assay [9]; in [11]; in assay [13]; with Aromatase (Homo sapiens)) was “inactive” in each case. Besides, the call in assay [4], in assay [10] and in assay [14] was inactive. Moreover, the Potency in [12] was 56.4 µM (active).

Take `NS(=O)(=O)c1cc2c(cc1Cl)NC(CSCc1ccccc1)=NS2(=O)=O`: the compound was classed as inactive in assay [15], in assay [10] and in assay [14]. In addition, the Potency entry in assay [3], in [5], in [6], in assay [7], in [8] and in assay [9] was “inactive” in each case. For the same compound, the Potency entry (in assay [11]; in [12]; in [13]; with Aromatase (Homo sapiens)) was “inactive” throughout.

For the compound `CC1CCN(CCCC(=O)c2ccc(F)cc2)CC1`, the compound was called inactive in assay [15], in assay [4], in assay [10] and in assay [14]. For the same compound, the Potency in assay [3] was 7.5 µM (active). The Potency entry in assay [6], in assay [7], in [8], in assay [9], in [11] and in assay [12] was “inactive” in each case. Further, the Potency result (in assay [13]; with Aromatase (Homo sapiens)) was “inactive” in each case.

As for `CO[Si](OC)(OC)OC`, the call in [15], in [4], in [10] and in [14] was inactive. The Potency result (in assay [5]; in assay [8]; in the assay with Aromatase (Homo sapiens)) was “inactive” each time.

`Cc1onc(-c2ccccc2)c1-c1ccc(S(N)(=O)=O)cc1`: the compound was classed as inactive in assay [15], in [4], in assay [10] and in assay [14]. Further, the Potency result (in [2]; in assay [5]; in assay [6]; in assay [7]; in [8]; in the assay with Aromatase (Homo sapiens)) was “inactive” each time.

Consider `Cc1ccc(Nc2ccc(O)c3c2C(=O)c2ccccc2C3=O)cc1`, for which the Potency result in [1], in [2], in [3], in assay [5], in [6] and in assay [7] was “inactive” in each case. The Potency result (in assay [8]; in [9]; in [11]; in [12]; in assay [13]; with Aromatase (Homo sapiens)) was “inactive” in each case. Besides, the outcome in assay [4], in assay [10] and in [14] was inactive.

As to `CC1=CCC2C(C1)C2(C)C` (stereo unspecified), the compound was called inactive in assay [15], in assay [4], in assay [17], in assay [19], in [10] and in [14]. The Potency result in assay [16], in assay [18], in assay [5], in assay [6], in assay [7] and in [8] was “inactive” each time. The Potency result (in assay [9]; in assay [11]; in assay [12]; in assay [13]; in the assay with Aromatase (Homo sapiens)) was “inactive” throughout.

`NCCN1CCNC1=O`: the compound was called inactive in [15], in [4], in assay [10] and in assay [14]. For the same compound, the Potency entry in [3], in [6], in [7], in [8], in assay [9] and in assay [11] was “inactive” in each case. Also, the Potency entry (in [12]; in assay [13]; with Aromatase (Homo sapiens)) was “inactive” in each case.

For `CC(C)[C@H](N)C(=O)OCCOCn1cnc2c(=O)[nH]c(N)nc21`, the compound was classed as inactive in assay [15], in assay [4], in [10] and in [14]. Further, the figures for the Potency in assay [2] and in assay [3] were 23.7 µM (active) and 26.6 µM (active), respectively. For the same compound, the Potency entry in assay [7], in [8], in assay [9], in assay [11], in assay [12] and in assay [13] was “inactive” in each case. Moreover, the Potency entry with Aromatase (Homo sapiens) is “inactive”.

On to `CCCCCCCCC=O`, for which the Potency result in [1], in [2], in assay [3], in assay [6], in assay [7] and in assay [8] was “inactive” throughout. The Potency result in assay [12] is “inactive”. Besides, the outcome in assay [4], in assay [10] and in assay [14] was inactive.
